Experimental data taken from the supplement of paper PMC6897291.
Structures can show the parent of a compound that is named as a salt.

System: RIVA
Assay: growth inhibition by drug plus 177Lu-lilotomab satetraxetan (1 - RLU/untreated control) (fraction); higher = stronger inhibition
Details: 177Lu-lilotomab satetraxetan 0.5 ug/ml
Description: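 RIVA (RI-1) ABC-DLBCL cells were pretreated or not for 18 h with 0.5 ug/ml 177Lu-lilotomab satetraxetan (600 MBq/mg), washed and seeded (3000 cells/well) on 384-well plates pre-printed with the Selleck Cambridge Cancer Compound library. Viability was read by RealTime-Glo luminescence on days 3-6 after seeding. Effect = 1 - RLU/mean RLU of the 48 untreated no-drug control wells per plate; Bliss score = (M-E)/(1-Fa).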

| Structure (SMILES) | growth inhibition by drug plus 177Lu-lilotomab satetraxetan (10 nM, time (day): 3) | growth inhibition by drug plus 177Lu-lilotomab satetraxetan (10 nM, time (day): 4) | growth inhibition by drug plus 177Lu-lilotomab satetraxetan (10 nM, time (day): 5) | growth inhibition by drug plus 177Lu-lilotomab satetraxetan (10 nM, time (day): 6) | growth inhibition by drug plus 177Lu-lilotomab satetraxetan (100 nM, time (day): 3) | growth inhibition by drug plus 177Lu-lilotomab satetraxetan (100 nM, time (day): 4) | growth inhibition by drug plus 177Lu-lilotomab satetraxetan (100 nM, time (day): 5) | growth inhibition by drug plus 177Lu-lilotomab satetraxetan (100 nM, time (day): 6) |
| --- | --- | --- | --- | --- | --- | --- | --- | --- |
| CO[C@H]1/C=C\C=C(/C)C(=O)NC2=CC(=O)C(NCCN(C)C)=C(C[C@@H](C)C[C@H](OC)[C@H](O)[C@@H](C)/C=C(\C)[C@@H]1OC(N)=O)C2=O [17-DMAG HCl (Alvespimycin)] | 0.602 | 0.624 | 0.637 | 0.653 | 0.96 | 0.98 | 0.982 | 0.987 |
| COc1ccc(CCN2CCN(CCCc3ccccc3)CC2)cc1OC | 0.23 | 0.322 | 0.343 | 0.385 | 0.0167 | 0.137 | 0.119 | 0.162 |
| CC(=O)O[C@]1(C(C)=O)CC[C@H]2[C@@H]3C=C(C)C4=CC(=O)CC[C@]4(C)[C@H]3CC[C@@]21C [Megestrol Acetate] | 0.408 | 0.529 | 0.546 | 0.551 | 0.497 | 0.522 | 0.525 | 0.508 |
| COc1ccc(CNC(=O)Nc2ncc([N+](=O)[O-])s2)cc1 | 0.496 | 0.573 | 0.599 | 0.609 | 0.44 | 0.479 | 0.489 | 0.47 |
| CCCS(=O)(=O)Nc1ccc(F)c(C(=O)c2c[nH]c3ncc(-c4ccc(Cl)cc4)cc23)c1F [Vemurafenib (PLX4032)] | 0.42 | 0.546 | 0.561 | 0.576 | 0.432 | 0.531 | 0.539 | 0.524 |
